Hits are enriched below; roughly 19% of the tested compounds scored in any of these assays.
Pf growth 48h = Primary qHTS for delayed death inhibitors of the malarial parasite plastid, 48 hour incubation. P. falciparum luciferase growth in erythrocytes, 48 h. Potency, µM (top dose mostly 28.7 µM), without a hit: top-dose activity change, negative = inhibition, most hits filed as inhibitors. hit rate 5.9% among 310,000. AID 504832, 2011; further: potency means the concentration at half of the fitted maximal effect; on the % scale 0 is the no-effect control and ±100 the full control effect
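Erythrocytes infected with P. falciparum carrying an integrated firefly luciferase reporter (2% hematocrit, 0.1% parasitemia final) were exposed to compounds in RPMI 1640 with 0.5% Albumax at 37 C, 5% CO2. Growth inhibition was scored as reduced luminescence.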
AMA1-RON2 inh = qHTS for Inhibitors of AMA1-RON; Towards Development of Antimalarial Drug Lead: Primary Screen. Plasmodium falciparum AMA1 (3D7) - RON2 peptide interaction. AlphaScreen AMA1-biotinylated RON2 peptide binding. Potency, µM (series often up to 58.2 µM), inactives show top-dose activity change, negative = inhibition, actives largely listed as inhibitors. hit rate 0.2% among 360,000;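 further: potency means the concentration at half of the fitted maximal effect; 0% = vehicle wells and -100% = peptide control; nearly all actives have a fitted effect of over 45% in size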
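AMA1 (3D7) with his tag at 25 nM final met compounds first, then biotinylated RON2 peptide at 25 nM; detection used donor plus acceptor beads, 10 µg/mL apiece, read by AlphaScreen after 30 min at room temperature.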
SARS PLP yeast = qHTS of Yeast-based Assay for SARS-CoV PLP. S. cerevisiae expressing SARS-CoV PLpro, growth rescue. AID 485353, 2010. Potency, µM (series often up to 32.9 µM), inactives show at the top dose activity, positive = growth rescue, actives largely listed as activators. hit rate 0.19% among 330,000; calls by dose curve; further: potency means the concentration at half of the fitted maximal effect; 0% is about no effect; nearly all actives have a fitted effect of over 55% in size
Cycloheximide cs = Cycloheximide Counterscreen for Small Molecule Inhibitors of Shiga Toxin | cell reporter, cycloheximide protein synthesis inhibition counterscreen | max response, % | hit rate 12% among 300,000; in the data active means max response mostly above about 13%, no sharp cut-off; inactive means mostly below about 14%; further: read at 38.3 µM for the half of the compounds with a filed dose; 0% is about no effect
Shiga toxin inh = A qHTS for Small Molecule Inhibitors of Shiga Toxin | Vero cells, Shiga toxin protein synthesis inhibition reporter | inhibition, % at 38.7 µM | hit rate 9.2% among 290,000 | AID 2315, 2010; in the data active means inhibition mostly above about 28%, no sharp cut-off; inactive means mostly below about 43%; further: 0% is about no effect
Pf growth 96h = Primary qHTS for delayed death inhibitors of the malarial parasite plastid, 96 hour incubation; P. falciparum luciferase reporter growth, 96 h; Potency, µM (top dose mostly 28.7 µM), inactives show at the highest dose activity change, negative = inhibition, most hits filed as inhibitors; hit rate 6.9% among 320,000; further: potency means the concentration at half of the fitted maximal effect; on the % scale 0 is the no-effect control and ±100 the full control effect
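Readout is luminescence from an integrated firefly luciferase in P. falciparum. Red cells, 2% hematocrit and 0.05% parasitemia final, were cultured with compound through two parasite generations (96 hours) at 37 C, 5% CO2.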
* marks the source's active call; other numbers are inactive results; ? = inconclusive; · = no result shown; [ ] = another dose, or the depositor's remark. Unless noted, the call rests on the fitted dose curve; in most records, active means well fitted curve in the direction sought with a large enough effect; inconclusive means small, poorly fitted or top-dose-only effect, or another doubt; inactive means no such curve, though single readings can be large; an effect the other way counts as inactive or inconclusive.

SMILES	Pf growth 48h	AMA1-RON2 inh	SARS PLP yeast	Cycloheximide cs	Shiga toxin inh	Pf growth 96h
O=C(CC(=O)c1ccccc1)Nc1ccc2c(c1)OCCO2	50%	-16%	2%	43*	74*	86%
COC(=O)C[C@](O)(CCCC(C)(C)O)C(=O)O[C@@H]1C(OC)=C[C@]23CCCN2CCc2cc4c(cc2[C@H]13)OCO4	0.0095µM*	·	·	·	·	0.0067µM*
O=C(CSc1nc2ccccc2c(=O)[nH]1)Nc1ccc(Br)cc1	11%	-4%	0%	8	-14	1%
Cc1ccc(NC(=O)c2cc(-c3ccccc3)nn2-c2ccccc2)cc1	-13%	-19%	-19%	-2	-15	10µM*
O=C(OC1C[C@@H]2CC3C[C@H](C1)N2CC3=O)c1c[nH]c2ccccc12 (stereo not given in full)	13µM*	·	·	·	·	13µM*
CCc1ccc2oc(=O)cc(CN3CCN(CCO)CC3)c2c1	-1%	3%	-3%	-2	51	0%
CC(C)(C)NS(=O)(=O)c1ccc(C(=O)Nc2ccc3c(c2)OCO3)cc1	8%	25%	-6%	21*	77*	14%
CCC(C(=O)NCC1CCCO1)N(C(=O)c1snc(C(N)=O)c1N)c1ccc(Cl)cc1 (stereo not given)	?	2%	3%	-3	-10	-8%
CCCc1ccc(-c2ccc(-c3noc(-c4ccncc4)n3)cc2)nc1	0%	28%	7%	-1	-1	10µM*
O=S(=O)(c1cccs1)N1CCN(c2ccc(O)cc2)CC1	?	-6%	-1%	15*	1	?
CN1C(=O)C(=Cc2coc3ccccc3c2=O)C(=O)N(C)C1=O	53%	-3%	-1%	20*	23	30%
COc1ccc(-n2c(=S)[nH]c3cc(C(=O)N4CCN(c5ccccc5)CC4)ccc3c2=O)c(OC)c1	3%	13%	-4%	-4	-5	?
CCOc1ccccc1C(=O)N(Cc1cccs1)C1CCS(=O)(=O)C1 (stereo not given)	-8%	-8%	6%	-1	-12	16%
Cc1c(C)n(CCCN(C)C)c2ncnc(Nc3ccccc3)c12	18%	-2%	0%	7	40	4%
CC(=O)N1CCOCCOCCN(C(C)=O)CCOCC1	-9%	28%	0%	-4	-2	?
O=C(Oc1c(CN2CCOCC2)cc(Cl)c2cccnc12)c1ccccc1Cl	?	-40%	-23%	8	-3	1.3µM*
CC1=C(C(=O)N2CCCCCC2)CC(CC(=O)NC2CCCC2)C(=O)N1Cc1ccccc1 (stereo not given)	·	-3%	·	·	·	·
CC1CCCCN1S(=O)(=O)c1ccc(C(=O)Nc2nnc(-c3ccccn3)o2)cc1 (stereo not given)	8%	83%	-3%	-4	-5	6%
COC(=O)c1sccc1NC(=O)CCC1CCCCC1	5%	24%	2%	9	53	12%
COc1ccc(-c2noc(CNC(=O)CCCN3C(=O)[C@H]4CC=CC[C@H]4C3=O)n2)cc1	6%	21%	-2%	18*	15	-36%
COC(=O)Cn1ncn2c(cc3oc(C)cc32)c1=O	121%	2%	1%	40*	76*	22%
Cc1ccc(Cl)cc1NC(=O)CCS(=O)(=O)c1ccc2c(c1)n(C)c(=O)c(=O)n2C	·	0%	·	·	·	·
O=C(NCCc1ccc(Cl)cc1)c1ccc2c(c1)OCO2	135%	4%	14%	43*	83*	110%
CC(Oc1ccccc1)C(=O)Nc1ccc(S(=O)(=O)N2CCN(C)CC2)cc1 (stereo not given)	?	-6%	·	·	·	0.066µM*
COc1ccccc1NC(=O)c1cc[n+](C)cc1	5%	0%	10%	-2	-7	?
SMILES	Pf growth 48h	AMA1-RON2 inh	SARS PLP yeast	Cycloheximide cs	Shiga toxin inh	Pf growth 96h
COc1ccc(C(C)=O)cc1Cn1c(C)c(C(=O)NCC(C)C)sc1=O	·	19%	·	·	·	·
COc1ccc(N2CCN(C(=O)C3CCN(C(=O)c4cccc(Cl)c4)CC3)CC2)cc1	-22%	-5%	0%	-3	-10	7%
CC(C)CCN=Cc1c(O)n(-c2ccccc2)c(=O)c2ccccc12	·	-24%	4%	-3	-14	?
COc1ccc(N(C(=O)CCl)C(C)(C(=O)Nc2c(C)cccc2C)c2ccccn2)cc1 (stereo not given)	4.7µM*	14%	-3%	-1	-1	?
O=S(=O)(c1ccc2c(c1)CCCN2)N1CCCC1	-16%	-7%	6%	·	·	-11%
CCC1C(=O)Nc2nc(-c3ccccc3)c(-c3ccccc3)n2N=C1C (stereo not given)	0%	-8%	?	-6	12	·
CN(C)c1nc(NCc2ccccc2)nc(N/N=C/c2ccc(Cl)cc2Cl)n1	?	8%	4%	-2	-5	9.3µM*
Cc1cc(NC(=O)Nc2ccccc2Cl)no1	46%	-12%	-10%	27*	64*	?
COc1ccc(C(=O)Nc2nnc(-c3cccs3)s2)cc1	·	12%	-6%	43*	60*	-29%
O=C(NC(=S)Nc1cccc(Cl)c1N1CCCCC1)c1ccc2c(c1)OCCO2	?	20%	-28%	20*	10	?
Cc1ccc(NC(=O)c2cncc(Br)c2)c(O)c1	-28%	4%	0%	35*	66*	?
Cc1ccc(-c2noc(CCC(=O)Nc3ccc4c(c3)OCO4)n2)cc1	23%	-7%	5%	2	19	2.3µM*
CC(=O)Nc1ccc(Nc2ccc3c4c(cc(=O)n3C)-c3ccccc3C(=O)c24)cc1	33%	-16%	-8%	4	30	?
CSc1ccc(/C=N/NC(=O)c2cc(O)cc(O)c2)cc1	98%	-1%	-15%	22*	41*	55%
COc1ccc(/C=C2/C(=N)N3C(=NC2=O)Sc2cc(S(C)(=O)=O)ccc23)cc1OC	-8%	9%	2%	-3	3	-6%
CCOP(=O)(OCC)c1ccc2c(c1)C(=O)c1ccccc1CC2	-3%	·	1%	·	·	4.1µM*
O=C(NCC(=O)N1CCCCCCC1)c1ccc(Cl)c(Cl)c1	·	96%	·	·	·	·
O=C1c2ccccc2C(=O)N1CCCC(=O)N1CCc2ccccc21	·	?	3%	10	-4	40%

Assay outcomes (PubChem BioAssay)
